# Assay results reported in PubChem BioAssay (Tox21).
# Records with an inconclusive call do not appear. A call without a number means that no potency is given here. Active and inactive are the calls of the source. Calls come from the whole dose curve; as a rule, active = well fitted cell-killing curve with a large enough effect in the repeat runs; inconclusive = weak or mixed curves, or effect the other way; inactive = no such curve, though single readings can be large or run the other way.
# Assay: qHTS assay to identify small molecule antagonists of the retinoid-related orphan receptor gamma (ROR-gamma) signaling pathway - cell viability counter screen (AID 1159520); note: nearly all actives have a fitted effect of over 50% in size
# Conditions: Tet-on RORgamma CHO cells viability, ATP luminescence, 16 h; series mostly up to 92.4 µM
# Text: U.S. Tox21 Program National Center for Advancing Translational Sciences [NCATS] NIH Chemical Genomics Center [NCGC] U.S. Environmental Protection Agency [EPA] National Institutes of Environmental Health Sciences [NIEHS] National Toxicology Program [NTP] U.S. Food and Drug Administration [FDA] Tox21 Assay Overview: Nuclear steroid hormone receptors are involved in many biological processes including inflammatory responses, cell proliferation, and apoptosis. Environmental factors or compounds disrupting these nuclear receptor pathways and gene expression may promote susceptibility to immunotoxicants and autoimmune diseases. One important group of these expression factors are the retinoid-related orphan receptors. To assess compounds that may interfere with the retinoid-related orphan receptor gamma (ROR-gamma) transcription factor, a cell-based luciferase assay was used. The CHO cell-based assay utilizes a TET-inducible ROR expression factor and ROR response element-LUC reporter gene. Reporter gene activity was induced using Doxycycline Hyclate and measured after 16 hr incubation. Tet-on ROR gamma CHO cells were used to screen against the Tox21 10K compound library for cytotoxicity by measuring the viability of the cells based on the quantitation of the ATP.
# Tox21 Assay Protocol Summary: Tet-on ROR gamma CHO cells were dispensed at 1,000 cells in 4 uL of culture medium per well into white wall/solid bottom 1536-well plates using a Multidrop Combi (Thermo Scientific, Waltham, MA) dispenser. Following incubation at 37 C and 5% CO2 for 4 hr, 23 nL of compounds dissolved in DMSO, positive controls or DMSO only were transferred by a Pintool station (Kalypsys, San Diego, CA) and after 2 hr incubation at 37 C, one ul of 1 uM (final concentration) of Doxycycline Hyclate was added to all the wells by using a Flying Reagent Dispenser (FRD) (Aurora Discovery, San Diego, CA). After 16 hr incubation at 37 C and 5% CO2, 5 uL of CellTiter-Glo reagent (Promega Corporation, Madison, WI) was added to each assay plate using FRD. After 30 min incubation at room temperature, luminescence was quantified on a ViewLux plate reader (Perkin Elmer, Waltham, MA).
# Potency is the fitted concentration of half-maximal effect.
row,SMILES,Potency
1,COP(=O)(OC)O/C(=C/Cl)c1cc(Cl)c(Cl)cc1Cl,inactive
2,N#CCc1ccccc1,inactive
3,Clc1cc(C(Cl)(Cl)Cl)cnc1Cl,inactive
4,COc1cc(CC(C)N)cc2c1OCO2 (stereo not given),inactive
5,CCCN(CC1CC1)c1c([N+](=O)[O-])cc(C(F)(F)F)cc1[N+](=O)[O-],inactive
6,c1cc2ccc3cccc4ccc(c1)c2c34,inactive
7,COc1nn(C(=O)NS(=O)(=O)c2ccccc2OC(F)(F)F)c(=O)n1C,inactive
8,C=CCN1CC[C@]23c4c5ccc(O)c4O[C@H]2C(=O)CC[C@@]3(O)[C@H]1C5,inactive
9,COC(N)=O,inactive
10,O=[N+]([O-])c1ccc(F)c([N+](=O)[O-])c1,38.9 µM (active)
11,CC(C)(C)C(O)C(Oc1ccc(Cl)cc1)n1cncn1 (stereo not given),inactive
12,c1ccoc1,inactive
13,O=S1OC[C@@H]2[C@H](CO1)[C@]1(Cl)C(Cl)=C(Cl)[C@@]2(Cl)C1(Cl)Cl (stereo not given in full),inactive
14,CCBr,inactive
15,C=CC(=O)NCNC(=O)C=C,inactive
16,NNC(=O)c1cccnc1,inactive
17,COc1ccc(-c2ccccc2)cc1NNC(=O)OC(C)C,inactive
18,C=CC(=O)OCC(C)O (stereo not given),inactive
19,O=C(CBr)OCc1ccccc1,inactive
20,CCOP(=S)(OCC)Oc1nc(Cl)c(Cl)cc1Cl,inactive

row,SMILES,Potency
1,Clc1ccc(C2(Cn3cncn3)CC(Br)CO2)c(Cl)c1 (stereo not given),inactive
2,COC1=CC(=O)O[C@@H](CCc2ccccc2)C1,inactive
3,CN1C[C@H](CNC(=O)OCc2ccccc2)C[C@@H]2c3cccc4c3c(cn4C)C[C@H]21,inactive
4,COCC(C)N(C(=O)CCl)c1c(C)csc1C (stereo not given),inactive
5,Clc1cccc2ccccc12,inactive
6,CC(C)=CCOc1c2occc2cc2ccc(=O)oc12,inactive
7,O=C(Nc1ccccc1)Nc1cnns1,inactive
8,COc1c(C(C)(C)C)cc([N+](=O)[O-])c(C)c1[N+](=O)[O-],inactive
9,O=C(C(Cl)(Cl)Cl)C(Cl)(Cl)Cl,inactive
10,CCCCCCCCOC(=O)c1ccc(C(=O)OCCCCCCCC)c(C(=O)OCCCCCCCC)c1,inactive
11,COCCOCCO,inactive
12,C=CC(=O)OC,inactive
13,CCOP(=S)(OCC)SCn1nnc2ccccc2c1=O,inactive
14,COC(=O)c1cncn1C(C)c1ccccc1 (stereo not given),inactive
15,CCOS(C)(=O)=O,inactive
16,C=CCCl,inactive
17,CCn1cc[n+](C)c1,inactive
18,CCCCC(CC)COP(=O)(Oc1ccccc1)Oc1ccccc1 (stereo not given),inactive
19,Clc1ccc(C(OCCN2CCCCC2)c2ccccc2)cc1 (stereo not given),inactive
20,C#CCOC(C(=O)OCCN(C)C)(c1ccccc1)c1ccccc1,inactive
